Screening results: PubChem, Broad Institute
aSyn UTR act: Activators via SNCA 5'UTR binding, MLPCN; AID 1814, 2009; activity score, % (tested at 7.5 µM), hits read low; hit rate 7.1% among 300,000; alpha-synuclein 5'UTR reporter, activators screen; in the data active means activity score below about -60%
Numbers without * were called inactive. The list is a sample of the results.

SMILES	aSyn UTR act
COC(=O)c1c(NC(=O)c2cccs2)sc2c1CCC(C)C2 (stereo unspecified)	-113*
CS(=O)(=O)N(CC(=O)NCc1ccncc1)c1ccc(Cl)c(Cl)c1	-89*
O=C1NC(=S)N/C1=C/c1ccc2ccccc2c1	-84*
O=C(NCCNc1ccccc1[N+](=O)[O-])c1cc(F)c(F)cc1Cl	-93*
O=C(/C=C/c1ccc[nH]1)c1ccccc1	-64*
Cc1cc(/C=C2/C(=N)N3C(c4ccccc4)=CSC3=NC2=O)c(C)n1-c1ccccc1	-81*
Nc1ccc(C#Cc2ccc3sc4ccccc4c(=O)c3c2)cc1	-190*
O=C(c1ccco1)N1CCN(Cc2c(F)cccc2Cl)CC1	-75*
COc1cccc(/C=N/NC(=O)c2ccc(-c3ccccc3)cc2)c1O	76
Cc1c2ccccc2nc2c(F)c(NC(C)C)c(F)c(F)c12	-106*
Brc1ccc2nc(-c3c[nH]c4ccccc34)cn2c1	-164*
CCC(Oc1ccccc1)C(=O)N1CCC(C(N)=O)CC1 (stereo unspecified)	-71*
Cc1ccc(CN(C(=O)c2cc3ccccc3oc2=O)C2CCS(=O)(=O)C2)cc1 (stereo unspecified)	-104*
CC(SCc1ccccc1)C(=O)Nc1ccc2c(c1)OCO2 (stereo unspecified)	-66*
O=C(/C=C/c1ccc(O)c(O)c1)c1ccccc1O	-293*
O=C(Nc1ccc(NC(=O)c2ccco2)c(Cl)c1)c1ccccc1	-99*
O=C(N/N=C/c1ccc(O)cc1)Nc1cccc2nsnc12	-73*
O=C(OCn1ncc(Br)c(Br)c1=O)c1ccc(F)cc1	64
COC(=O)c1c(C)[nH]c(C(=O)CSc2ccc(Cl)cc2)c1C	-134*
O=C(NCC(O)c1ccccc1)c1ccc(Cl)c(S(=O)(=O)N2CCCC2)c1 (stereo unspecified)	-96*
CC(=O)c1ccc(N/C=C/C(=O)c2ccc(Br)cc2)cc1	-226*
CC1=NN(c2ccc(C(=O)O)cc2)C(=O)/C1=C/c1ccc(-c2ccccc2F)o1	-88*
Cc1c(/C=C/C(=O)c2ccc(Cl)s2)cnn1C	-163*
CCN1CCN(c2cc(C)c3cc(NC(=O)c4ccc(C)c(C)c4)ccc3n2)CC1	17
Cn1c(/C=C/c2ccc(Cl)cc2)nc2ccccc2c1=O	-181*
SMILES	aSyn UTR act
c1ccc(CSc2ncn(-c3ccccc3)n2)cc1	-138*
Cc1cc(Nc2ccc(Cl)cc2)nc(N)n1	-111*
CCCC(=O)Nc1nc(-c2ccccc2)ns1	-152*
COC(=O)c1ccc(/C=C/c2ccc3cccc(OC)c3n2)cc1	-97*
CCc1ccc(NC(=S)NCc2ccccc2)cc1	-90*
O/N=C\c1cnc(N2CCN(c3ccccc3)CC2)s1	-75*
C(=N\N1CCN(c2ccccc2)CC1)/c1ccccc1	-123*
O=C(NCc1ccccc1)C(=O)Nc1cccc(C(=O)O)c1	74
Cc1ccc2[nH]c3c(NCc4ccco4)ncnc3c2c1	-203*
CC12COC3(C(=O)Nc4ccc5ccccc5c4)CC1CCC32C (stereo unspecified)	-144*
O=C(/C=C/c1cccnc1)c1cccc(O)c1	-88*
O=[N+]([O-])c1ccc(-c2ncc(-c3ccc(Br)cc3)o2)cc1	-195*
CCN(CC)c1ccc(/C=C/c2ccc3ccc(OC)cc3[n+]2CC)cc1	-87*
CC1CCC(=O)N(CCOc2ccccc2)CC1 (stereo unspecified)	-80*
COC(=O)/C=C/COc1ccccc1[N+](=O)[O-]	-63*
Cn1cc(/C=N\NC(=O)c2cccs2)c2ccccc21	-280*
COc1ccc(-c2coc3cc4oc(=O)c5ccccc5c4cc23)cc1F	81
Cc1ccc(NC(=O)Nc2cc(S(C)(=O)=O)ccc2Cl)cc1	-77*
CCOc1ccc2cc(C#N)c(SCC(=O)N3CCOCC3)nc2c1	-94*
CN(C)/C=N/c1ncnc2c1cnn2-c1ccc(C(F)(F)F)cn1	-84*
CC(C)(C)c1csc(N/N=C/c2ccc(O)cc2)n1	-165*
Cc1ccc(C)c(-c2nc3cc(N)ccc3o2)c1	63
CN1CCC(=NOc2ccc([N+](=O)[O-])cc2)CC1	-93*
c1ccc(CSc2nnc(-c3ccncc3)o2)cc1	-104*
Cc1cc2cc(NC(=O)c3ccco3)ccc2[nH]1	-141*
SMILES	aSyn UTR act
O=C(CC1CCCCC1)NCc1ccccc1Cl	-107*
O=C(N/N=C/c1ccncc1)c1ccccn1	-90*
CCCSc1nnc(-c2ccccc2N)c(=O)[nH]1	-70*
O=C(Nc1ccc(N2CCOCC2)cc1)Nc1cnsn1	-114*
Fc1ccc2nc(N3CCCC3)sc2c1	-200*
Nc1c(C(=O)Nc2cccc(C(=O)O)c2)sc2nc3c(cc12)CCCC3	77
COc1ccc(NC(=O)c2ccccn2)cc1	75
CCn1ncc(NC(=S)Nc2ccc3c(c2)OCO3)c1C(N)=O	-180*
COc1ccccc1-c1coc2cc(O)cc(O)c2c1=O	-71*
O=C(/C(=C/c1ccc(Cl)cc1)c1nc2ccccc2[nH]1)c1ccccc1	-217*
O=C(Nc1ccccc1Cl)C1Cc2ccccc2O/C1=N\O (stereo unspecified)	-88*
C=CCOc1c(CNc2cccc(C(=O)O)c2)cccc1OC	-78*
